system: Plasmodium falciparum Sir2 (PF13_0152, Sir2A); test: Plasmodium falciparum Sir2A binding compounds – biochemical, small-molecule microarray, 635 nm fluorescence, primary screen (AID 1098); conditions: fluorescence 635 nm, higher = more signal;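 further: score merges spot fluorescence intensity with its signal-to-noise ratio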

SMILES	composite z-score
CCCCC(=C=CC[C@@H](O)c1ccccc1OCCO)CCO	-0.189
COc1ccc(C(O)C2C=CC3C(=O)NC(=O)C3N2Nc2ccccn2)c2ccccc12 (stereo not drawn)	0.157
COc1cc(CO)cc(I)c1O[C@H]1C=C(C(=O)NCCO)C[C@@H](N(CCN2CCOCC2)C(=O)C2CCOC2)[C@@H]1O (stereo partly drawn)	0.505
COC(=O)[C@@]1(Cc2ccc(F)cc2)[C@H]2c3cc(C(=O)N(C)C)n(Cc4ccc(S(C)(=O)=O)cc4)c3C[C@H]2CN1C(=O)c1ccccc1	0.46
CC(=O)n1cc(C(O)C2C=CC3C(=O)N(C)C(=O)C3N2Nc2ccccc2)c2ccccc21 (stereo not drawn)	0.511
O=C1O[C@H](c2ccccc2)[C@H](c2ccccc2)N2[C@H]1[C@@H](C(=O)NC[C@H](O)c1ccccc1)[C@]1(C(=O)Nc3ccccc31)[C@H]2c1ccc(OCCO)cc1	0.884
C=C(CCCC)C(=O)CC[C@H](OC(C)=O)c1cccc(OCCO)c1	0.707
COCCOC(=O)N1C(=O)[C@@]2(c3cc(C#CC4=CCCCC4)ccc31)[C@H](C(=O)Nc1nc3ccccc3s1)[C@H]1C(=O)O[C@H](c3ccccc3)[C@H](c3ccccc3)N1[C@@H]2c1ccccc1OCCO	0.966
CN1C(=O)C2C=CC(C(O)c3cc(C(F)(F)F)cc(C(F)(F)F)c3)N(N3CCCCC3)C2C1=O (stereo not drawn)	0.567
CN(C)C(=O)[C@@]1(Cc2ccccc2)N=C(c2ccc(OCCCO)cc2)O[C@H]1c1ccccc1N=[N+]=[N-]	1.36
[N-]=[N+]=NCc1ccccc1[C@@H]1OC(c2ccc(OCCCO)cc2)=N[C@]1(CCS(=O)(=O)c1ccccc1)C(=O)NCc1ccccc1	1.54
CCOC(=O)[C@H]1C/C=C/C[C@H](C(=O)OCC)C(=O)O[C@H]2[C@@H](OC)O[C@H](CO)[C@@H](OC(=O)Nc3ccc(C#N)cc3)[C@@H]2OC1=O	0.859
C#CCN(Cc1ccccc1Br)C(/C=C/c1ccccc1)CO (stereo not drawn)	-0.877
CC(C)[C@@H](CO)NC(=O)[C@H]1[C@@H](c2ccccc2)N(c2ccccc2)O[C@@H]1C	0.008
[N-]=[N+]=Nc1ccccc1C[C@]1(C(=O)NCC(O)CO)N=C(c2ccc(OCCCO)cc2)O[C@H]1c1ccccc1N=[N+]=[N-] (stereo partly drawn)	0.535
C=CC[C@]1(C(=O)NCCCOC)N=C(c2ccc(OCCCO)cc2)O[C@H]1c1ccccc1N=[N+]=[N-]	1.65
C=CCOC(=O)[C@H]1[C@@H]2C(=O)O[C@@H](c3ccccc3)[C@@H](c3ccccc3)N2[C@@H](c2ccc(OCCOC(=O)[C@H]3C[C@H]4C(=O)N5CCC[C@H]5C(=O)N4[C@H]3c3ccc(O)cc3)cc2)[C@]12C(=O)Nc1ccccc12	1.54
CN(C)CCCCCCNC(=O)[C@@H]1C[C@@H]2C(=O)N[C@@H](CCCCN)C(=O)N2[C@@H]1c1cccc(OCCO)c1	1.96
COCCOC(=O)N1C(=O)[C@@]2(c3cc(C#Cc4ccc(OC)cc4)ccc31)[C@H](C(N)=O)[C@H]1C(=O)O[C@H](c3ccccc3)[C@H](c3ccccc3)N1[C@@H]2c1ccccc1OCCO	1.48
CCOC(=O)[C@H]1C/C=C/C[C@H](C(=O)OCC)C(=O)O[C@H]2[C@@H](OC)O[C@H](CO)[C@@H](OC(=O)Nc3cccc(F)c3)[C@@H]2OC1=O	1.39
CN1C(=O)C2C=CC(C(O)C3CC=CCC3)N(NC(=O)OC(C)(C)C)C2C1=O (stereo not drawn)	0.701
COc1ccc(CCNC(=O)[C@@]2(Sc3ccc(C)cc3)CC(=O)N(C3CCCCC3)[C@@H]2c2ccc(CO)cc2I)cc1	1.09
COc1ccc(CCNC(=O)[C@@H]2c3ccccc3C(=O)N(C3Cc4ccccc4C3)[C@H]2c2ccc(CO)cc2)cc1	0.613
CO[C@H]1O[C@H](CO)[C@@H](OC(=O)Nc2ccc(Br)cc2)[C@H](OC(=O)c2cc3ccccc3[nH]2)[C@H]1OC(=O)c1cc2ccccc2[nH]1	1.23
C=CCOC(=O)[C@H]1[C@@H]2C(=O)O[C@@H](c3ccccc3)[C@@H](c3ccccc3)N2[C@@H](c2ccc(OCCOC(=O)[C@H]3C[C@H]4C(=O)N[C@@H](CC(C)C)C(=O)N4[C@H]3c3ccc(O)cc3)cc2)[C@]12C(=O)Nc1ccc(I)cc12	1.5
O=C(NCC(F)(F)F)[C@@H]1c2ccccc2C(=O)N(C2CCCCC2)[C@H]1c1ccc(CO)cc1	1.56
CCCC=C(CCC)[C@@H](NC(=O)Oc1ccc(F)cc1)c1ccc(C(=O)OC)cc1	0.217
COC(=O)c1c(CC[C@@H](CO)NC(=O)N2CCC[C@H]2Cn2cc(-c3ccccn3)nn2)oc(C(C)=O)c1C(=O)OC	1.23

From PubChem BioAssay
